Assay results as given in publication PMC4336329 (PLoS ONE, 2015).
The campaign covered roughly 310,000 compounds. About 14,000 (4.5%) showed an effect of 50% or more. Effects have a minus sign here. The entries come from a sample that favours strong results as a whole.

Molecular target: human ether-à-go-go-related gene (hERG) potassium channel (human, UniProt Q12809)
Assay: primary screen, population patch clamp on CHO cells stably expressing hERG; higher = less effect of the substance
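Also: peak tail current of the secondary pulse compared with the same well before compound.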

Chain of human ether-à-go-go-related gene (hERG) potassium channel (Q12809 whole entry, looked up): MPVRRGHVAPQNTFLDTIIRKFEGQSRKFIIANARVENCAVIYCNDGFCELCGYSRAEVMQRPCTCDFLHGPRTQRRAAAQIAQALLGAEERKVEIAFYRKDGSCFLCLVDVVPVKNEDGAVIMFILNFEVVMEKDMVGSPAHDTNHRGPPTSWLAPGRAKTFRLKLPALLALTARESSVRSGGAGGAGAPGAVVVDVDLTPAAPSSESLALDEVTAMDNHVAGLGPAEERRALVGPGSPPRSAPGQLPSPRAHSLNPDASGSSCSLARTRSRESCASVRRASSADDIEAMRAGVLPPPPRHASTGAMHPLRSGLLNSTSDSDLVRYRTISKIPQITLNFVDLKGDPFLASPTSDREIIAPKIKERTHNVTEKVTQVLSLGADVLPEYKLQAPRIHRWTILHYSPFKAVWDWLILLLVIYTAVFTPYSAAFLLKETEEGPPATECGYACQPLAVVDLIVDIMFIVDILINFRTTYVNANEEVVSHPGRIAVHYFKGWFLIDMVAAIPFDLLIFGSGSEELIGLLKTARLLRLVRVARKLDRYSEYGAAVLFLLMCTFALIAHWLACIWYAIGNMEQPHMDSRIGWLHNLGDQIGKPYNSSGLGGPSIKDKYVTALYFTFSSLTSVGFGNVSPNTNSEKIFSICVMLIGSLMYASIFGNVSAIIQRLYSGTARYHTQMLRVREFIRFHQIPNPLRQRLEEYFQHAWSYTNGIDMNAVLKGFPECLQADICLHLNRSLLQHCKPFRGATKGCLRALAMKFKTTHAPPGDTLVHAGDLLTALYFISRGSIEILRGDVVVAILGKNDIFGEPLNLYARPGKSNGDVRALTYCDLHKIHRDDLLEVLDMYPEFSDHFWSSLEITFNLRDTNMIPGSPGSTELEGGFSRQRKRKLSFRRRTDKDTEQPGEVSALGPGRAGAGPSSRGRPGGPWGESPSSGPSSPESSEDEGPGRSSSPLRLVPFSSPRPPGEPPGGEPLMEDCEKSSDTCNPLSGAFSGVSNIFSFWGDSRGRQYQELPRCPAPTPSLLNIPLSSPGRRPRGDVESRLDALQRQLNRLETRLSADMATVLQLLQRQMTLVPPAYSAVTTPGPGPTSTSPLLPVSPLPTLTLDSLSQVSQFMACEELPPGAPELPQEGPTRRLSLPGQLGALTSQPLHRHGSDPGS

| Compound | hERG current change (%, negative = inhibition) at 10uM [%] |
| --- | --- |
| Cc1ccc2c(CC(=O)OCc3nc(N)nc(Nc4ccccc4C)n3)coc2c1 | 5.79 |
| O=C(c1cccc(C(F)(F)F)c1)N1CCC(O)(CS(=O)(=O)Cc2ccccc2Cl)CC1 | -8.87 |
| COc1ccc(-n2cc(CNCC3CCOCC3)c(-c3cccc(F)c3)n2)cc1 | -78.5 |
| Clc1ccc(OCCn2ccnc2)c(Cl)c1 | -18.9 |
| CCOC(=O)c1c(CSc2ccccc2)n(C)c2ccc(O)c(CN3CCOCC3)c12 | -46.3 |
| CCCN(CCC)CC(O)CN(c1ccccc1)S(=O)(=O)c1ccc(C)cc1 (stereo not drawn) | -80.3 |
| CCCCCCOC(=O)C(C#N)c1nc2ccccc2nc1N1CCN(CC)CC1 (stereo not drawn) | -70.2 |
| Cc1ccc(-c2nc(-c3cccnc3)sc2CC(=O)O)cc1 | 11 |
| CON(C)c1nc(Oc2ccc(=O)[nH]n2)nc(N(C)C)n1 | -9.3 |
| COc1ccc(N2CCN(CC(=O)Nc3ccc(SC(F)F)cc3)CC2)cc1 | -76.6 |
| Cc1ccc(S(=O)(=O)Nc2cc3c(cc2N2CCOCC2)n(C)c(=O)c(=O)n3C)cc1 | -9.6 |
| CCN(CC)C(=O)Cn1cc(C(=O)C(=O)N2CCN(c3ccc(OC)cc3)CC2)c2ccccc21 | 16.1 |
| COc1ccc(-c2nnn(-c3cc(Cl)cc(Cl)c3)c2N)cc1 | 18.3 |
| COc1ccc(-n2cc(CN(C)C3CCOCC3)c(-c3cccc(F)c3)n2)cc1 | -29.1 |
| O=c1c2[nH]c3ccccc3c2ncn1Cc1ccccn1 | -0.569 |
| COC(=O)CCCC1=CC2=CC(=O)C(C)(OC(=O)c3cnc4ccccc4n3)C(=O)C2=CO1 (stereo not drawn) | 7.07 |
| Cn1c(SCCOc2ccccc2Cl)nnc1-c1cccs1 | -35 |
| O=C1C2=C(C(c3ccccc3)=NCCN2)C(c2cccc([N+](=O)[O-])c2)N1c1ccccc1 (stereo not drawn) | -21.3 |
| O=C(N/N=C\c1cc(Br)cs1)c1ccncc1 | -6.73 |
| O=C(NCc1ccccc1)C1CCCN(S(=O)(=O)c2cccc3nonc23)C1 (stereo not drawn) | 9.65 |
| O=C(NCCc1c[nH]c2ccccc12)c1c(Cl)nc2sccn12 | 15.4 |
| CC1CN(CC(O)COc2ccccc2C(C)(C)C)CC(C)O1.Cl (stereo not drawn) | -10.1 |

| Compound | hERG current change (%, negative = inhibition) at 10uM [%] |
| --- | --- |
| CCOc1cc(C(=S)N2CCOCC2)ccc1OS(=O)(=O)c1ccc(Br)cc1 | -1.54 |
| Cc1cc(C(=O)Nc2ccccc2N2CCOCC2)c(C)o1 | -18.1 |
| c1ccc(OCCN2CCN(Cc3nc(-c4ccc5c(c4)OCO5)no3)CC2)cc1 | -51.5 |
| Cl.OC(COCC1COc2ccccc2O1)CN1CCN(c2ccc(F)cc2)CC1 (stereo not drawn) | -79.3 |
| CC1=NN(C(=O)c2nn(C)cc2Br)C(O)(C(F)(F)F)C1 (stereo not drawn) | 10.3 |
| N#Cc1ccccc1Oc1ccccc1C=O | -16.8 |
| CC(CSc1nnnn1-c1ccccc1)Cn1c(N2CCCC2)nc2c1c(=O)[nH]c(=O)n2C (stereo not drawn) | -45.1 |
| N=c1c(C(=O)NCCc2ccccc2)cc2c(=O)n3ccccc3nc2n1CC1CCCO1 (stereo not drawn) | -90.7 |
| CCCN(CC1CC1)C(=S)NC(=O)c1ccccc1Br | -4.58 |
| O=C(CC1C(=O)NCCN1Cc1ccc(Cl)c(F)c1)NCCc1cccnc1 (stereo not drawn) | -12.7 |
| COc1ccc(NC(=O)CN(C)Cc2cccs2)cc1Cl | -15.7 |
| CCN1CCN(C(=S)c2ccc(-c3ccccc3)cc2)CC1 | -15.4 |
| O=S(=O)(Cc1cc(-c2ccc(Cl)cc2)no1)c1ccccc1 | 0.608 |
| O=C(NNC(=O)C1CCC1)c1cccc(Cl)c1 | -5.52 |
| Cc1cc(C)n2nc3nc(N4CCCC4)nc(-c4ccccc4)c3c2n1 | 7.37 |
| COc1ccccc1C(CNC(=O)CNC(=O)c1ccc(C)c(C)c1)N1CCCC1 (stereo not drawn) | -6.27 |
| CCC(C)NC(=O)CCc1nc2ccccc2n1-c1ccccc1 (stereo not drawn) | 2.77 |
| CSc1cccc(NC(=O)/C=C/c2ccco2)c1 | 1.51 |
| CCCCCCn1c(CN2CCN(C(=O)OCC)CC2)nc2c1c(=O)n(C)c(=O)n2C | -53.5 |
| O=C(NCc1ccc2c(c1)OCO2)c1ccc(COc2cc(Cl)ccc2Cl)o1 | 11.7 |
| Cc1nn(-c2ccccc2)c2nc(=O)n(-c3ccccc3)cc12 | -10.9 |
| CCOc1ccc(NC(=O)CN2CCN(CC(=O)Nc3cccc(F)c3)CC2)cc1 | -86.3 |

| Compound | hERG current change (%, negative = inhibition) at 10uM [%] |
| --- | --- |
| CCOCCCNC(=S)N(Cc1ccccc1)Cc1nc2ccccc2c(=O)[nH]1 | -22.3 |
| CCc1ccc(NC(=O)CNC(=O)[C@@H]2Cc3ccccc3CN2)cc1 | -19.9 |
| CCOCc1[nH]c(=S)[nH]c(=O)c1Cc1ccc(OCC)cc1 | 9.49 |
| Cc1ccc(OCC(=O)N2CCCCCCC2)cc1 | 7.87 |
| COc1ccccc1-n1c(SCC(=O)NC2CC2)nc2ccccc2c1=O | -23.1 |
| Cc1ccc(OCCCN2CCOCC2)cc1 | 13.3 |
| CC1CCCN(CCCOc2ccc(Br)cc2Cl)C1.O=C(O)C(=O)O (stereo not drawn) | -78.4 |
| COc1ccc(CC(=O)N2CCc3cc(OC)c(OC)cc3C2C)c(OC)c1 (stereo not drawn) | -6.22 |
| CC(=O)Nc1c(NCC(C)C)c2ccccc2oc1=O | 16.7 |
| COc1cccc(CNC(=O)CCC2CCCN(C(=O)c3ccc(F)c(Cl)c3)C2)c1 (stereo not drawn) | -16.6 |
| CCOC(=O)c1[nH]c2ccccc2c1NC(C)=O | -3.18 |
| O=C(O)c1ccc(N2C(=O)CC(SC(=NCc3ccc4c(c3)OCO4)Nc3ccccc3)C2=O)cc1 (stereo not drawn) | 13.9 |
| Cc1ccc(C(=O)N(C)CCOc2ccccc2)cc1S(=O)(=O)N1CCOCC1 | -15.6 |
| Cc1cc(C(=O)NCCCn2ccnc2)sc1-c1ccccc1 | -10.3 |
| CCN(CC(=O)NCc1ccc(F)cc1)Cc1nc2ccccc2c(=O)[nH]1 | -56.5 |
| CCCn1c(=S)[nH]c2cc(C(=O)NCC3CCCO3)ccc2c1=O (stereo not drawn) | 3.73 |
| CCCN1CNC(=S)N(CCc2ccccc2)C1 | 8.83 |
| Brc1cccc(-c2nnc3sc(CNCc4ccco4)cn23)c1 | -60.3 |
| CC(C)CNc1c2c(nc3ccccc13)CCC2.Cl | -69.2 |
| CC(Oc1ccc2c(-c3ccccc3)cc(=O)oc2c1)C(=O)N1CCC[C@@H]1C(N)=O (stereo partly drawn) | 1.14 |
| COc1cc(CN2CCC(CO)(Cc3cccc(C(F)(F)F)c3)CC2)ccc1F | -68.7 |
| O=C(NNC(=O)C1CCN(Cc2cccc(F)c2)CC1)c1cccc(Cl)c1 | -8.28 |

| Compound | hERG current change (%, negative = inhibition) at 10uM [%] |
| --- | --- |
| COc1ccc(N2CCN(CCNC(=O)Nc3cc(Cl)ccc3Cl)CC2)cc1 | 15.6 |
| COc1ccc(NS(=O)(=O)c2cn(C)cn2)cc1 | 11.9 |
| CCc1cc(=O)oc2c(CNCc3ccc(OC)cc3OC)c(O)c(Cl)cc12.Cl | 13.3 |
| Cc1cc(C)c2c(CCl)cc(=O)oc2c1 | -1.06 |
| OCCNc1nc(Nc2ccc(Cl)cc2)nc(N2CCCC2)n1 | -15.1 |
| O=C(NCc1ccccc1)C(c1ccccn1)N(C(=O)c1csnn1)c1ccccc1F (stereo not drawn) | -5.45 |
| COc1ccccc1NS(=O)(=O)c1ccc(O)cc1 | 1.44 |
| COCC(C)OC(=O)c1c(N)n(CCCN2CCOCC2)c2nc3ccccc3nc12 (stereo not drawn) | -9.69 |
| COc1cc(CO)cc(-c2cc(CO)cc(OC)c2OC)c1OC | 10.3 |
| O=C(CN1CCN(S(=O)(=O)c2ccc(F)cc2)CC1)Nc1ccccc1F | -56.1 |
| CC(=O)NC(CC(=O)Nc1cccc(S(=O)(=O)N2CCCCC2)c1)c1ccccc1 (stereo not drawn) | -1.76 |
| COCc1ccc(CN2CCCC(C(=O)Nc3ccc(-c4cccc(OC)c4)cc3)C2)o1 (stereo not drawn) | -0.711 |
| NC(=O)c1ccccc1NC(=O)CN1CCN(Cc2ccc(Cl)cc2Cl)CC1 | -76.1 |
| Cc1ccc(C(=O)CCC(=O)Nc2ccccc2C)cc1C | 15 |
| O=C1CC(c2ccco2)CC2=C1C=Nc1ccccc1N2 (stereo not drawn) | -24.9 |
| O=C(N/C(=C\c1ccccc1)C(=O)N1CCCCCC1)c1ccccc1 | 15.2 |
| O=C(c1cccs1)N1CCn2c1nc1ccccc12 | -25.5 |
| CSc1nnc2c3cc(F)ccc3n(Cc3ccccc3)c2n1 | 13.6 |
| COc1ccc([N+](=O)[O-])cc1NC(=O)COC(=O)Cc1cc(OC)c(OC)c(OC)c1 | -17.8 |
| O=C(COc1ccc(Cl)cc1)N1CCN(C(=O)c2cccs2)CC1 | -74.5 |
| CCC(=O)NCCCc1nc(-c2ccccc2)no1 | 5.95 |
